Reference: PubChem BioAssay
The source made the active and inactive calls.

Assays:
Albumin (Bos taurus) = Albumin (Bos taurus) (UniProt P02769); assay: compounds binding labelled BSA control protein – biochemical, small-molecule microarray, Alexa647 label, 635/667 nm fluorescence, artefact control for SMM control protein annotation, profiling panel (AID 1118); details: BSA-A647 binding, fluorescence 635 nm, higher = more signal;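 note: score merges 667 nm emission intensity and signal-to-noise per printed compound spot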
[1] = probe aXIP binding to arrayed compounds – biochemical, NeuroSMM set, 635/667 nm fluorescence, primary screen (AID 1119); details: small-molecule microarray, higher = more signal, called active from +8 up or from −8 down;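 note: probe is the protein aXip251-270 applied at 1 µg/mL to compound-printed slides; binding of probe to printed compounds measured as 667 nm fluorescence plus signal to noise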
[2] = probe aNOTCH3 binding on compound microarray – biochemical, small-molecule microarray, 635/667 nm fluorescence, primary screen (AID 1120); details: higher = more signal;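 note: probe is a biotin-tagged antibody raised against NOTCH3 rather than NOTCH3 protein; score merges spot fluorescence near 667 nm with spot signal to noise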
[3] = probe aNOTCH2 binding on compound microarray – biochemical, small-molecule microarray, 635/667 nm fluorescence, primary screen (AID 1121); details: higher = more signal;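 note: score merges feature fluorescence read at 667 nm with its signal to noise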
[4] = target: Carbonic anhydrase 2 (Homo sapiens) (UniProt P00918); assay: compounds binding carbonic anhydrase 2 – biochemical, small-molecule microarray, Alexa647-labelled CAII, profiling panel (AID 1122); details: CAII-A647 binding fluorescence, higher = more signal
[5] = COS7 lysate on small-molecule microarray, probe aHis, 635 nm (AID 1123); details: COS7 cell lysate, fluorescence, higher = more signal;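 note: z-score combines 667nm fluorescence intensity with signal-to-noise per printed compound spot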
[6] = probe aLAP1 signal on lysate-treated microarray – cell lysate, small-molecule microarray, COS7 lysate, primary screen (AID 1124); details: probe aLAP1, fluorescence, higher = more signal;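 note: lysate comes from COS7 cells expressing LAP1 and is applied at 0.3 µg/mL; score merges spot fluorescence near 667 nm with signal-to-noise over triplicate slides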
Sam68 (KHDRBS1) = assay: compounds binding KHDRBS1 protein – biochemical, small-molecule microarray, 635 nm fluorescence, primary screen (AID 1125); details: higher = more signal;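 note: score merges 667 nm channel intensity with signal to noise over triplicate slides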
[7] = tested on: Chordin-like protein 2 (CHRDL2); assay: compounds binding chordin-like 2 – biochemical, small-molecule microarray, 635 nm fluorescence, primary screen (AID 1126); details: fluorescence 635 nm, higher = more signal;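 note: printed compound slides probed with Chrdl2 protein at 4 µg/mL for 1 h at 4 C; score merges 667 nm emission intensity with signal to noise over three replicate slides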
[8] = target: Concanavalin-A (Canavalia ensiformis) (UniProt P02866); assay: compounds binding concanavalin A lectin – biochemical, small-molecule microarray, Alexa647 label, 635 nm, artefact control for SMM control protein annotation, primary screen (AID 1127); details: ConA-A647 binding fluorescence, higher = more signal;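 note: z combines 667 nm emission intensity with signal-to-noise across three replicate slides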
[9] = compounds binding Alexa647 anti-His antibody – biochemical, small-molecule microarray, 635 nm fluorescence, artefact control for SMM control protein annotation, primary screen (AID 1128); details: higher = more signal;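 note: score merges feature fluorescence with signal-to-noise for each printed compound spot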
[10] = tested on: Human papillomavirus type 1a E7 protein (residues 1-88); assay: HPV1a E7 small-molecule binders, primary screen, biochemical, small-molecule microarray, residues 1-88, 635 nm (AID 1129); details: small-molecule microarray binding, fluorescence 635 nm; higher = more signal
[11] = target: Focal adhesion kinase 1 (Homo sapiens) (UniProt Q05397); assay: PTK2 protein binding on printed compound slides – biochemical, small-molecule microarray, 635/667 nm fluorescence, BSA, DTT, primary screen (AID 1130); details: 635 nm fluorescence, higher = more signal;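 note: composite of spot emission at 667 nm and signal to noise over triplicate slides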
[12] = tested on: Fibrinogen (Alexa647-labelled); assay: Alexa647-fibrinogen binding to printed small molecules – biochemical, small-molecule microarray, 635/667 nm fluorescence, artefact control for SMM control-protein annotation, profiling panel (AID 1131); details: fibrinogen-A647 binding fluorescence, higher = more signal;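 note: z-score merges 667 nm fluorescence with per-spot signal-to-noise over triplicate slides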
[13] = target: Follistatin (Homo sapiens) (UniProt P19883); assay: FST protein binding to printed compounds – biochemical, small-molecule microarray, 635/667 nm fluorescence, primary screen (AID 1132); details: 635 nm fluorescence, higher = more signal
[14] = target: Fibroblast growth factor 2 (Homo sapiens) (UniProt P09038); assay: basic fibroblast growth factor binding to printed compounds – biochemical, small-molecule microarray, 635/667 nm fluorescence, primary screen (AID 1133); details: FGF2, fluorescence 635/667, higher = more signal
[15] = JC-1 mitochondrial potential readout, lung cancer cells – cell-based, A549, JC-1 fluorescence, basal, 24 h, 100 nL, profiling panel (AID 1138); details: higher = more signal;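 note: A549 lung adenocarcinoma cells under basal conditions with no added stimulus; test concentration not given here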
Lefty1 = Lefty1 protein binding to printed compounds – biochemical, small-molecule microarray, 635/667 nm fluorescence, primary screen (AID 1139); details: fluorescence 635/667, higher = more signal
[16] = tested on: wheat germ agglutinin (Triticum aestivum), Alexa647-labelled; assay: Alexa647-WGA lectin binding to printed small molecules – biochemical, small-molecule microarray, 635/667 nm fluorescence, artefact control for SMM control-protein annotation, profiling panel (AID 1140); details: WGA-A647 binding, 635 nm fluorescence, higher = more signal;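 note: score merges 667 nm feature emission with signal to noise over triplicate slides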
[17] = target: Luciferin 4-monooxygenase (Photinus pyralis) (UniProt P08659); assay: inhibition of purified Photinus pyralis luciferase – biochemical, luminescence, purified enzyme, 2006 set, primary screen (AID 1141); details: purified firefly luciferase, SteadyGlo luminescence, 30 min; higher = more signal, called active from +8 up or from −8 down;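 note: cell-free assay with purified firefly luciferase at 100 ng per well in PBS; test concentration not given here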
Sequence of Luciferin 4-monooxygenase (Photinus pyralis) (P08659 whole entry, looked up): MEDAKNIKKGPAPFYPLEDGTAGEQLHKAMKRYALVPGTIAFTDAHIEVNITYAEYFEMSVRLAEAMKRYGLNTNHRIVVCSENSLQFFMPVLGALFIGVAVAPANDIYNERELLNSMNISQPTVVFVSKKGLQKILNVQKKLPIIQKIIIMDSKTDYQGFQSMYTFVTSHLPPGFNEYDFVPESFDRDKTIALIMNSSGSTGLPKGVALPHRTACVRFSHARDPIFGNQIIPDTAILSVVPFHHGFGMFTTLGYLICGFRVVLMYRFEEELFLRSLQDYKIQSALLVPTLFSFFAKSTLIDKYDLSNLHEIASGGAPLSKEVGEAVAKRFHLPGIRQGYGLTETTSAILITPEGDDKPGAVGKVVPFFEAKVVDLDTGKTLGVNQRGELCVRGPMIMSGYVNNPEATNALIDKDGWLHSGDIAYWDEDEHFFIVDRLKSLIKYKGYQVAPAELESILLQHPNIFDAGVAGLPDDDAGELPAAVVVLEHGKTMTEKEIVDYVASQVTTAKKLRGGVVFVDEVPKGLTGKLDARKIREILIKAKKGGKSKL

Sequence of Albumin (Bos taurus) (P02769 whole entry, looked up): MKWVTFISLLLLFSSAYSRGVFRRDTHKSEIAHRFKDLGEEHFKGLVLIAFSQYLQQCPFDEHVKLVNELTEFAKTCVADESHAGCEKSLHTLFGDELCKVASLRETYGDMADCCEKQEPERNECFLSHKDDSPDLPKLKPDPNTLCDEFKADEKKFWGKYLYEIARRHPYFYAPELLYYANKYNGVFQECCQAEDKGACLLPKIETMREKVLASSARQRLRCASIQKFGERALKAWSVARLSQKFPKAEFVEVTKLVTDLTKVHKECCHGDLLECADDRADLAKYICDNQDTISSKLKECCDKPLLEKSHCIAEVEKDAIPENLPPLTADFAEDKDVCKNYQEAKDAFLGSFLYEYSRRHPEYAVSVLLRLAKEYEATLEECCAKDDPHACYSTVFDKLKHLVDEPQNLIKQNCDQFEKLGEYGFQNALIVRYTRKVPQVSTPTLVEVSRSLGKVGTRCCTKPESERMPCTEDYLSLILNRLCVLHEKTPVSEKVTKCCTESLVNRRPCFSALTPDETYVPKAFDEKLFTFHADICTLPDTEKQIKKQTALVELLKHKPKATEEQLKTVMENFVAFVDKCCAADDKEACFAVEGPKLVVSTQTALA
Sequence of Concanavalin-A (Canavalia ensiformis) (P02866 whole entry, looked up): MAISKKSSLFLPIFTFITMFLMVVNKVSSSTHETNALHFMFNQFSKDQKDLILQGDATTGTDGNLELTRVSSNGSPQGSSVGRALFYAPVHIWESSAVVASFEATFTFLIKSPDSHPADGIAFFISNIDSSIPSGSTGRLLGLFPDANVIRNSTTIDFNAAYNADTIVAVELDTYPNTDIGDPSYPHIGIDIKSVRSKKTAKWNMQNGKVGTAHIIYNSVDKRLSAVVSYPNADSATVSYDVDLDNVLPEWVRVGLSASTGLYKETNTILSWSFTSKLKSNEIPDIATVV
Sequence of Focal adhesion kinase 1 (Homo sapiens) (Q05397 whole entry, looked up): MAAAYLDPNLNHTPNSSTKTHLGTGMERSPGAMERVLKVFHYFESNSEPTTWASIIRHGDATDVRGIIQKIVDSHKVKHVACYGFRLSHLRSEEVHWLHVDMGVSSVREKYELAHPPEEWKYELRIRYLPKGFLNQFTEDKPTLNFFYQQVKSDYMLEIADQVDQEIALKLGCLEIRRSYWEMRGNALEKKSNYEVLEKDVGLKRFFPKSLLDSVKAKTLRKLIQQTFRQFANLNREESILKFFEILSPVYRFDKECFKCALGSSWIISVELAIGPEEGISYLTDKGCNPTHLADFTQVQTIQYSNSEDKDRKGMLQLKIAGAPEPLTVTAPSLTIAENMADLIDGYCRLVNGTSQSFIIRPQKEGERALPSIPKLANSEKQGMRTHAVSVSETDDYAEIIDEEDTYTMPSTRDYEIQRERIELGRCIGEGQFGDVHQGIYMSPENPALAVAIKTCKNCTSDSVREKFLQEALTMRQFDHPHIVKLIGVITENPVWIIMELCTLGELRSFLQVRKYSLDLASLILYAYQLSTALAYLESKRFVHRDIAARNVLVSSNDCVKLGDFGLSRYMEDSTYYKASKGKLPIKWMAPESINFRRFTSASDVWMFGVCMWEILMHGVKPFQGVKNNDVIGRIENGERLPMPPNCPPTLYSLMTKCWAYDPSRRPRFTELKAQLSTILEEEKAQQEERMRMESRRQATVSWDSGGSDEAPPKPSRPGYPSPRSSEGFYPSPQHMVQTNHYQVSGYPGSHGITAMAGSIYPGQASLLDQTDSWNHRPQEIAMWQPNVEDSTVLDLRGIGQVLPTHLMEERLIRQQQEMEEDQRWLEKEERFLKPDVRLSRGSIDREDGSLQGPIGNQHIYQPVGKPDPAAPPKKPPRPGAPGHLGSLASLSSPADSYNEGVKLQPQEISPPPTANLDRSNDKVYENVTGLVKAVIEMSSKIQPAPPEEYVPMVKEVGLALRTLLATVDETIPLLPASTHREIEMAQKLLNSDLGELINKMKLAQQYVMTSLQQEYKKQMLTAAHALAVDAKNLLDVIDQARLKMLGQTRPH
Sequence of Fibroblast growth factor 2 (Homo sapiens) (P09038 whole entry, looked up): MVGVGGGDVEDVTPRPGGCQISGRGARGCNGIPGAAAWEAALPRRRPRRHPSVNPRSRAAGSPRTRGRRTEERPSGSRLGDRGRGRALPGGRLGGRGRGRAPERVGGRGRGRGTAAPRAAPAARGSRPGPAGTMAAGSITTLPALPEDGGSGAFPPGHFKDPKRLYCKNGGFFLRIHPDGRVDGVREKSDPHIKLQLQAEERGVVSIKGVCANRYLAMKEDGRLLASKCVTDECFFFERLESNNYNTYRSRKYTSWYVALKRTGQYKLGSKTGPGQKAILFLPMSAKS
Sequence of Follistatin (Homo sapiens) (P19883 whole entry, looked up): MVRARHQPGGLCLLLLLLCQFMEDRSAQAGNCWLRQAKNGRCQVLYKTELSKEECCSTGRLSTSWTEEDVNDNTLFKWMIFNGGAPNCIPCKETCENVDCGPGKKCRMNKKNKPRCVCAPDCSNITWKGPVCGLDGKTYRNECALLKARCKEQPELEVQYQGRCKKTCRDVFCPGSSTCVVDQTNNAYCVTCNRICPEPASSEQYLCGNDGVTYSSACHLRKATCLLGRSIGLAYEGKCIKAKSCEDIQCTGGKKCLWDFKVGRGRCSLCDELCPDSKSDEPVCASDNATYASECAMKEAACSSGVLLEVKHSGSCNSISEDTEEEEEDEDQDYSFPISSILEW

What does the source list for `COCCOC(=O)N1C(=O)[C@@]2(c3cc(C#Cc4ccc(OC)cc4)ccc31)[C@H](c1ccc(OCCO)cc1)N1[C@H](c3ccccc3)[C@H](c3ccccc3)OC(=O)[C@H]1[C@@H]2C(=O)N1CCc2cc(OC)c(OC)cc2C1`?
composite z-score (Albumin (Bos taurus)): -0.536; composite Z-score [1]: 0.343 (inactive); composite z-score [2]: 0.0194; composite z-score [3]: -0.0907; composite z-score [4]: 0.228; composite z-score [5]: 0.875; composite z-score [6]: 0.556; composite z-score (Sam68 (KHDRBS1)): 1.17; composite z-score [7]: 0.599; composite z-score [8]: 0.843; composite z-score [9]: 0.512; composite z-score [10]: 1.08; composite z-score [11]: 0.272; composite z-score [12]: -0.122; composite z-score [13]: 1.25; composite z-score [14]: 1.24; z-score [15]: -1.35; composite z-score (Lefty1): 1.13; composite z-score [16]: -0.12; z-score [17]: -0.584 (inactive)

Which composite z-score (Albumin (Bos taurus)) does the source give for `CN1C(=O)C2C=CC(C(O)C(C)(C)C)N(Nc3ccccc3)C2C1=O` (stereo not given) here?
Its composite z-score is 0.494.

And the composite Z-score [1]?
The composite Z-score was 0.914 (inactive).

What about the composite z-score [2] of the same molecule?
Its composite z-score is -0.217.

And the composite z-score [3]?
The composite z-score was -0.029.

And the composite z-score [4]?
Its composite z-score is 0.847.

What about the composite z-score [5] of the same molecule?
The composite z-score was 2.78.

And the composite z-score [6]?
The composite z-score was -0.519.

And the composite z-score (Sam68 (KHDRBS1))?
Its composite z-score is -0.141.

What about the composite z-score [7] of the same molecule?
Its composite z-score is -0.156.

What about the composite z-score [8] of the same molecule?
Its composite z-score is -0.127.

What about the composite z-score [9] of the same molecule?
Its composite z-score is 0.218.

What about the composite z-score [10] of the same molecule?
Its composite z-score is -0.178.

And the composite z-score [11]?
Its composite z-score is 0.694.

What about the composite z-score [12] of the same molecule?
The composite z-score was -0.0163.

What about the composite z-score [13] of the same molecule?
The composite z-score was -0.288.

And the composite z-score [14]?
The composite z-score was -0.695.

What about the z-score [15] of the same molecule?
The z-score was 0.31.

What about the composite z-score (Lefty1) of the same molecule?
The composite z-score was -1.06.

What about the composite z-score [16] of the same molecule?
The composite z-score was -0.062.

What about the z-score [17] of the same molecule?
Its z-score is 0.856 (inactive).

For `COc1ccc([Si](C)(C)[C@@H]2[C@@H](CCO)O[C@]3(C(=O)N(Cc4ccc(N5C(=O)c6cccc7cccc5c67)cc4)c4ccccc43)[C@H]2C)cc1`, which composite z-score (Albumin (Bos taurus)) is on record?
The composite z-score was 0.308.

And the composite Z-score [1]?
The composite Z-score was 0.77 (inactive).

What about the composite z-score [2] of the same molecule?
Its composite z-score is -0.252.

And the composite z-score [3]?
Its composite z-score is -0.119.

And the composite z-score [4]?
The composite z-score was 0.382.

And the composite z-score [5]?
The composite z-score was 0.332.

What about the composite z-score [6] of the same molecule?
Its composite z-score is 0.232.

What about the composite z-score (Sam68 (KHDRBS1)) of the same molecule?
The composite z-score was -0.276.

What about the composite z-score [7] of the same molecule?
Its composite z-score is -0.161.

What about the composite z-score [8] of the same molecule?
The composite z-score was -0.259.

And the composite z-score [9]?
The composite z-score was -0.0225.

And the composite z-score [10]?
The composite z-score was -0.797.

What about the composite z-score [11] of the same molecule?
The composite z-score was 0.138.

And the composite z-score [12]?
The composite z-score was -0.518.

What about the composite z-score [13] of the same molecule?
The composite z-score was -1.12.

What about the composite z-score [14] of the same molecule?
The composite z-score was -0.753.

And the z-score [15]?
Its z-score is 1.23.

What about the composite z-score (Lefty1) of the same molecule?
Its composite z-score is -0.536.

What about the composite z-score [16] of the same molecule?
The composite z-score was 0.397.

And the z-score [17]?
The z-score was -0.604 (inactive).

Which composite z-score (Albumin (Bos taurus)) does the source give for `CCN(CC)c1ccc(N2CC=CC34O[C@@H]5/C=C\CCC(C)OC(=O)C5[C@H]3C(=O)N(CCCCCCO)[C@@H]4C2=O)cc1` (stereo not given in full) here?
The composite z-score was 0.362.

And the composite Z-score [1]?
The composite Z-score was 0.184 (inactive).

What about the composite z-score [2] of the same molecule?
Its composite z-score is -0.204.

What about the composite z-score [3] of the same molecule?
The composite z-score was -0.224.

And the composite z-score [4]?
The composite z-score was 0.548.

And the composite z-score [5]?
Its composite z-score is -0.039.

What about the composite z-score [6] of the same molecule?
The composite z-score was -0.458.

What about the composite z-score (Sam68 (KHDRBS1)) of the same molecule?
The composite z-score was -0.264.

And the composite z-score [7]?
The composite z-score was -0.143.

What about the composite z-score [8] of the same molecule?
The composite z-score was -0.285.

And the composite z-score [9]?
Its composite z-score is 0.0517.

What about the composite z-score [10] of the same molecule?
Its composite z-score is -0.089.

What about the composite z-score [11] of the same molecule?
The composite z-score was -0.182.

And the composite z-score [12]?
Its composite z-score is -1.59.

What about the composite z-score [13] of the same molecule?
Its composite z-score is -0.371.

And the composite z-score [14]?
The composite z-score was -0.361.

What about the z-score [15] of the same molecule?
The z-score was 0.905.

And the composite z-score (Lefty1)?
The composite z-score was -0.652.

What about the composite z-score [16] of the same molecule?
Its composite z-score is 0.524.

And the z-score [17]?
The z-score was -1.59 (inactive).

With `COc1ccc(C(O)C2C=CC3C(=O)N(c4ccccc4)C(=O)C3N2Nc2ccccc2)c2ccccc12` (stereo not given) as the molecule, how does the composite z-score (Albumin (Bos taurus)) read?
The composite z-score was 0.705.

What about the composite Z-score [1] of the same molecule?
The composite Z-score was 0.0542 (inactive).

What about the composite z-score [2] of the same molecule?
The composite z-score was 0.19.

What about the composite z-score [3] of the same molecule?
Its composite z-score is -0.0528.

And the composite z-score [4]?
Its composite z-score is 0.522.

And the composite z-score [5]?
The composite z-score was 1.97.

And the composite z-score [6]?
The composite z-score was 0.0206.

What about the composite z-score (Sam68 (KHDRBS1)) of the same molecule?
Its composite z-score is -0.309.

And the composite z-score [7]?
Its composite z-score is -0.841.

What about the composite z-score [8] of the same molecule?
Its composite z-score is 0.69.

And the composite z-score [9]?
The composite z-score was 2.08.

And the composite z-score [10]?
The composite z-score was 1.12.

What about the composite z-score [11] of the same molecule?
Its composite z-score is 0.592.

What about the composite z-score [12] of the same molecule?
The composite z-score was -0.833.

What about the composite z-score [13] of the same molecule?
The composite z-score was 0.037.

What about the composite z-score [14] of the same molecule?
The composite z-score was -0.702.

What about the z-score [15] of the same molecule?
Its z-score is -0.284.

And the composite z-score (Lefty1)?
Its composite z-score is -0.0743.

What about the composite z-score [16] of the same molecule?
The composite z-score was 0.285.

And the z-score [17]?
The z-score was -0.597 (inactive).
